Laboratory results published in PMC5540273 (PLoS ONE, 2017).

The molecules below were run on EPHB1. Details: concentration: 1 μM,replicates: in singlicate; n = 1.
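Further: KINOMEscan kinase panel screen.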

Compared with Cl.Cl.NC[C@H](Cc1ccc(C(F)(F)F)cc1)NC(=O)c1cc(Br)c(-c2ccnc3[nH]ccc23)s1 [GSK1487252], COc1ccc(C[C@@H](CN)NC(=O)c2cc(Br)c(-c3ccnc4[nH]ccc34)s2)cc1.Cl.Cl [GSK1389063] is higher in “%Inh” value: 12% for the first, 19% for the second.

First: Nc1nc(Nc2ccccc2)cc(-c2ccc3c(N)n[nH]c3c2)n1 [GSK2225749]
Second: CC(C)Nc1cc(-c2ccc3c(N)n[nH]c3c2)nc(N)n1 [GSK2221681]
The “%Inh” value of the first is higher: 4% for the first, 0% for the second.

Going from CC(C)N1C(=O)Cc2cc(Nc3ncc(C(F)(F)F)c(NCc4cccc(S(C)(=O)=O)c4)n3)ccc21 to CCN(CC)CCOc1ccc(Nc2ncc3cc(-c4c(Cl)cccc4Cl)c(=O)n(C)c3n2)cc1 [SB-601273], the “%Inh” value rises from 16% to 99.8%.

First: Cl.Cl.NC[C@H](CC1CCCCC1)NC(=O)c1cc(Br)c(-c2ccnc3[nH]ccc23)s1 [GSK1581427]
Second: O=C(NCCCN1CCOC1=O)c1cnc(NCc2cc(Cl)ccc2Cl)nc1NC1CCCC1
The “%Inh” value of the first is higher: 17% for the first, 8% for the second.

First: CN(C)CC(O)COc1ccc(Nc2nccc(-c3cnn4nc(N5CCOCC5)ccc34)n2)cc1 (centres unmarked) [GW767488]
Second: CN(C)CCOc1ccc(-c2cc(-c3c[nH]nc3-c3ccccn3)ccn2)cc1 [GW835314]
The “%Inh” value of the first is higher: 9% for the first, 2% for the second.

First: Cc1n[nH]c2ccc(-c3cc(OC[C@@H](N)Cc4ccccc4)cnc3-c3ccoc3)cc12.O=C(O)C(F)(F)F.O=C(O)C(F)(F)F [GSK507358]
Second: Cc1occc1-c1nc(N)c(OC[C@@H](N)Cc2c[nH]c3ccccc23)cc1-c1cc2c(C)n[nH]c2cn1 [GSK1660450]
The “%Inh” value of the first is lower: 0% for the first, 24% for the second.

Compared with C[C@@H]1CCN(C(=O)CC#N)C[C@@H]1N(C)c1ncnc2[nH]ccc12, Cl.Cl.Nc1nc(-c2ccc3c(N)n[nH]c3c2)cc(N2CCCC(NC(=O)c3ccccc3)C2)n1 (centres unmarked) [GSK2286775] is higher in “%Inh” value: 0% for the first, 27% for the second.

Cl.Oc1cc(-c2nc(-c3ccccc3)[nH]c2-c2ccncc2)ccc1Cl [SB-386023] and Cc1ccc2c(-c3ccncc3)c(-c3ccc(F)cc3)nn2c1.Cl [GW461484] are the same in “%Inh” value: 0% for the first, 0% for the second.

First: Cc1cc(C(=O)Nc2ccc(Oc3ccc4nc(NC(=O)C5CC5)cn4n3)cc2)nn1-c1ccccc1
Second: O=C(NCCNc1ccnc(NCc2ccc(F)cc2)n1)c1cc2ccccc2s1 [GSK1379944]
The “%Inh” value of the first is higher: 18% for the first, 6% for the second.

First: CCN(CC)CCCCNc1ncc2cc(-c3c(Cl)cccc3Cl)c(NC(=O)NC(C)(C)C)nc2n1
Second: Cc1cc2cn[nH]c2cc1-c1cccc2c(N)c(C(N)=O)nnc12
The “%Inh” value of the first is higher: 99.9% for the first, 15% for the second.

Going from CNC(=O)c1ccccc1Sc1ccc2c(/C=C/c3ccccn3)n[nH]c2c1 to NC(=O)c1cc(-c2ccccc2)cc2c(C3CCNCC3)c[nH]c12 [GSK301362], the “%Inh” value rises from 0% to 26%.

Going from CCn1c(-c2nonc2N)nc2c(C#CC(C)(C)O)nc(OCCN)cc21.Cl.Cl [GSK902056] to C[C@H]1Oc2cc(cnc2N)-c2c(nn(C)c2C#N)CN(C)C(=O)c2ccc(F)cc21, the “%Inh” value rises from 3% to 27%.

Going from C[C@@H](Oc1cc(-c2cnn(C3CCNCC3)c2)cnc1N)c1c(Cl)ccc(F)c1Cl to C=CC(=O)Nc1cc2c(Nc3ccc(F)c(Cl)c3)ncnc2cc1OCCCN1CCOCC1 [GW781483], the “%Inh” value falls from 68% to 9%.
